Rows were chosen to be rich in hits. Some 21% of all compounds tested hit in one or more screens of this group.
HCV inh: qHTS Assay for Inhibitors of Hepatitis C Virus (HCV); AID 651820, 2012; Potency, µM (series often up to 41.8 µM), without a hit: at the highest dose activity change, negative = inhibition, actives largely listed as inhibitors; Huh7.5.1 HCVcc-Cre infection, luciferase reporter, 44 h; 3.4% of 340,000 active; also: potency is read from the fitted curve at half-maximal effect; % is scaled to controls: 0 for no effect and ±100 for the full control effect
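Seed cells (1,000/well) for 4 h; treat with compound and infect with HCVcc-Cre, moi about 0.5. Incubate 44 h, then detect luciferase activity.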
Cycloheximide cs: Cycloheximide Counterscreen for Small Molecule Inhibitors of Shiga Toxin. 12% of 300,000 active. AID 2314, 2010. cell reporter, cycloheximide protein synthesis inhibition counterscreen. max response, %; in the data active = max response mostly above about 13%, no sharp cut-off; inactive = mostly below about 14%; also: read at 38.3 µM for the half of the compounds with a filed dose; 0% is about no effect
Pf growth 96h: Primary qHTS for delayed death inhibitors of the malarial parasite plastid, 96 hour incubation | AID 504834, 2011 | P. falciparum luciferase reporter growth, 96 h | 6.9% of 320,000 active | Potency, µM (highest dose often 28.7 µM), for inactives: top-dose activity change, negative = inhibition, most hits filed as inhibitors; also: potency is read from the fitted curve at half-maximal effect; % is scaled to controls: 0 for no effect and ±100 for the full control effect
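Readout is luminescence from an integrated firefly luciferase in P. falciparum. Red cells, 2% hematocrit and 0.05% parasitemia final, were cultured with compound through two parasite generations (96 hours) at 37 C, 5% CO2.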
HCMV inh: qHTS Assay for inhibitors of the human cytomegalovirus (HCMV). HFF cells, HCMV-luciferase reporter, 72 h; hits give low values. activity change, negative = inhibition, % at 57.5 µM. 4.5% of 410,000 active; in the data active = activity change below about -60%; inconclusive = no clear call, values can overlap the other calls; inactive = above about -39%; also: % is scaled to controls: 0 for no effect and ±100 for the full control effect
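Two-dose cell screen: HFF monolayers treated with compounds and infected with luciferase-expressing HCMV at 1 PFU/cell, 72 h at 37C, then lysed for luciferase measurement.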
Shiga inhibitor: A qHTS for Small Molecule Inhibitors of Shiga Toxin | inhibition, % at 38.7 µM | Vero cells, Shiga toxin protein synthesis inhibition reporter | AID 2315, 2010 | 9.2% of 290,000 active; in the data active = inhibition mostly above about 28%, no sharp cut-off; inactive = mostly below about 43%; also: 0% is about no effect
Pf growth 48h: Primary qHTS for delayed death inhibitors of the malarial parasite plastid, 48 hour incubation. Potency, µM (doses to about 28.7 µM), without a hit: top-dose activity change, negative = inhibition, actives largely listed as inhibitors. P. falciparum luciferase growth in erythrocytes, 48 h. AID 504832, 2011. 5.9% of 310,000 active; also: potency is read from the fitted curve at half-maximal effect; % is scaled to controls: 0 for no effect and ±100 for the full control effect
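Erythrocytes infected with P. falciparum carrying an integrated firefly luciferase reporter (2% hematocrit, 0.1% parasitemia final) were exposed to compounds in RPMI 1640 with 0.5% Albumax at 37 C, 5% CO2. Growth inhibition was scored as reduced luminescence.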
Numbers without * were called inactive; ? = inconclusive; . = no result given. Unless noted, calls follow the shape of the dose curve; as a rule, active = well fitted inhibition curve with a large enough effect; inconclusive = small, poorly fitted or top-dose-only effect, or another doubt; inactive = no such curve, though single readings can be large or run the other way.

SMILES	HCV inh	Cycloheximide cs	Pf growth 96h	HCMV inh	Shiga inhibitor	Pf growth 48h
COc1ccccc1N1CCN(C2CC(=O)N(c3cccc(Cl)c3)C2=O)CC1 (centres undefined)	?	-3.1	?	7.6	.	29.7%
CCCCOc1ccc(NC2=NC3(CCCC3)N=C(N)N2)cc1	?	-2.3	?	13.4	-9.3	1.17µM*
COc1ccc(N(CC(=O)NCc2ccco2)C(=O)CNS(=O)(=O)c2ccc(Cl)cc2)cc1	2.6%	-6.1	2.08µM*	-19.5	-7.1	-11.2%
CC(C)(C)OC(=O)N1CCC(c2c(C(=O)NCCCN3CCc4ccccc4C3)cnn2-c2ccccc2)CC1	.	.	.	0.0	.	.
Cc1noc(C)c1C(=O)Nc1cccc(S(=O)(=O)N2CCCCC2)c1	-5.9%	.	8.28µM*	-34.7	.	-14.8%
CCS(=O)(=O)N1CC(=O)N(c2cccc(Cl)c2)C(C)(C(=O)NC2CCCCCC2)C1 (centres undefined)	.	.	.	-13.4	.	.
CN(C)S(=O)(=O)c1ccc(N2CCCC2)c(C(=O)Nc2nc(-c3cc(F)ccc3F)cs2)c1	?	-1.8	?	33.8	19.3	-14.9%
CCOc1ccc(C2c3[nH]c4ccccc4c3CCN2C(=O)Cn2cncn2)cc1 (centres undefined)	-28.2%	-2.9	-10.1%	-34.5	-15.3	?
CCc1cc2c(CN3CCN(C)CC3)cc(=O)oc2cc1O	-14.3%	-1.3	.	-22.7	-18.4	?
COc1ccccc1N1CCN(C(=O)CN(c2ccccc2OC)S(=O)(=O)c2ccccc2)CC1	11.5%	-1.4	1.31µM*	46.7	10.8	?
CCN1C(=O)[C@H]2[C@@H](c3ccc(C(F)(F)F)cc3)N[C@]3(CCCN(Cc4ccc(C(F)(F)F)cc4)C3=O)[C@H]2C1=O	.	.	.	7.7	.	.
CN(C(=O)C(=O)Nc1ccc2nc3n(c(=O)c2c1)CCCCC3)c1cccc(C(F)(F)F)c1	.	.	.	-1.5	.	.
CCc1ccc(CN2C(=O)c3ccccc3C2C(=O)NC2CCCCCC2)cc1 (centres undefined)	.	.	.	-11.7	.	.
COc1ccc(CCNC(=O)CCCCn2c(=O)c3ccccc3n(Cc3cccc(C)c3)c2=O)cc1OC	.	.	.	-9.9	.	.
O=c1oc2cc(O)ccc2cc1-c1nc2c(s1)CCc1ccccc1-2	?	2.0	9.28µM*	19.3	-6.8	-8.3%
COc1ccc(CN(CCC(c2ccccc2)c2ccc(OC(C)C)cc2)C(=O)CCl)cc1OC (centres undefined)	?	9.7	3.7µM*	-99.8*	-8.6	?
COc1ccc(/C=C2\NC(=S)N(CC3CCCO3)C2=O)c(OC)c1 (centres undefined)	-21.9%	23.3*	12.6%	12.4	33.6	11.9%
c1ccc(CNc2nc(N3CCN(Cc4ccccc4)CC3)nc3ccccc23)cc1	?	-4.9	?	-17.5	2.7	5.22µM*
C=CCOc1ccc(/C=C2\SC(=Nc3cccnc3)NC2=O)cc1	-3.1%	10.3*	10.4µM*	19.9	22.1	?
CCc1cccc(-n2c(=O)c3cccnc3n2CC(=O)NCc2ccccc2)c1	.	.	.	-20.6	.	.
COc1cccc(CNC(=O)CCCC(=O)NC(C)CCc2ccccc2)c1 (centres undefined)	16.6%	1.0	?	22.5	-4.2	-13.1%
CCCn1c(CN2CCN(C(=O)OCC)CC2)nc2cc(NC(C)=O)ccc21	7.1%	-1.7	-11.9%	?	-2.2	-8.8%
CCc1cc2c(=O)n(Cc3ccco3)c(SCC(=O)NCC3CCCO3)nc2s1 (centres undefined)	10µM*	-2.7	1.6%	?	-2.3	?
COc1ccc2c(c1)Sc1ccccc1N2CCN(C)C	?	-1.6	53.1%	.	-12.6	?
COc1ccc(NC(=O)CCS(=O)(=O)c2cc3c4c(c2)CCN4C(=O)CC3)c(OC)c1	.	.	.	20.5	.	.
SMILES	HCV inh	Cycloheximide cs	Pf growth 96h	HCMV inh	Shiga inhibitor	Pf growth 48h
CC1CCC(NC(=O)Cn2c3c(c(-c4ccccc4Cl)cc2=O)CCC3)CC1 (centres undefined)	11.2µM*	1.0	-17.2%	-23.1	13.9	?
O=C(c1cc2c(s1)-c1ccccc1OC2)N1CCCC1	-28.3%	10.9	65.4%	43.3	26.5	.
c1ccc(Oc2cccc(CN3CCOCC3)c2)cc1	16.7%	27.9*	.	34.4	-14.2	2.0%
CC(c1ccco1)N(C(=O)c1ccccc1NS(=O)(=O)c1ccc(Cl)c([N+](=O)[O-])c1)c1ccccn1 (centres undefined)	?	-3.5	?	-20.6	39.3*	-1.1%
CCCCOC(=O)c1ccc(N)cc1	6.0%	14.9*	38.6%	34.1	63.1*	60.3%
CCCCCn1c(=N)c(S(=O)(=O)c2ccccc2)cc2c(=O)n3cccc(C)c3nc21	.	.	.	7.8	.	.
CCc1c(-c2ccccc2OC)ncn1Cc1cccc(-c2ccccc2)c1	.	.	.	-98.5*	.	.
CCN(CC)C(=O)COc1ccc(Br)cc1Cl	0.6%	-2.7	29.4%	-3.7	-3.3	11.2%
Cc1ccc(NC(=O)C2CCCN2S(=O)(=O)c2ccc3c(c2)n(C)c(=O)c(=O)n3C)c(C)c1 (centres undefined)	12.6%	-2.0	-4.0%	-21.9	-10.8	-6.3%
C=CCn1c(C)cc(C(=O)CN2NS(=O)(=O)c3ccccc3C2=O)c1C	?	33.2*	104.4%	-73.8*	87.1*	92.1%
Cc1cc2oc(=O)cc(CN3CCN(S(=O)(=O)c4cccs4)CC3)c2cc1C	?	-2.6	7.38µM*	-13.3	-2.3	?
O=C(COc1ccccc1)Nc1cc(Cl)ccc1Cl	2.3%	17.5*	43.9%	56.0	37.1*	54.2%
CCOC(=O)N1CCN(c2ccc(C(=O)c3ccccc3)cc2F)CC1	?	28.6*	59.0%	6.2	77.2*	33.2%
O=C(CCc1ccc(S(=O)(=O)N2CCOCC2)cc1)Nc1cc(Cl)ccc1N1CCOCC1	-29.4%	-2.1	-17.7%	4.1	-20.2	6.57µM*
COc1ccc(-c2ncncc2-c2csc(C)n2)c(O)c1OC	7.9%	-0.9	.	29.5	-24.3	7.9%
COC(=O)c1ccccc1NC(=O)COC(=O)C1CCCCC1	1.7%	-2.6	10.3%	16.9	-6.8	-9.4%
Cc1cccc2nc(-c3ccccn3)c(Nc3ccccc3)n12	.	.	.	-82.4*	.	.
CSc1c2c(nc3ncnn13)CCC2	2.2%	-4.1	9.28µM*	-38.2	-6.7	?
COCCCNC(=O)c1ccc(Cn2c(=O)c3ccccc3n(CC(=O)Nc3c(C)cccc3C)c2=O)cc1	.	.	.	-3.8	.	.
CN(C(=O)CC(=O)Nc1ccc2nc3n(c(=O)c2c1)CCCCC3)c1ccccc1F	.	.	.	-0.7	.	.
Cc1cccc(-n2nnnc2SCC(=O)NCC2(N3CCOCC3)CCCCC2)c1C	?	.	?	-6.2	.	11.7µM*

Source: PubChem BioAssay (National Center for Advancing Translational Sciences (NCATS))
